aSyn UTR act: Activators working through SNCA 5'UTR binding (MLPCN) | alpha-synuclein 5'UTR reporter, activators screen | activity score, % (tested at 7.5 µM), hits read low | 300,000 compounds, 7.1% hits | AID 1814; in the data active = activity score below about -60%
An asterisk follows results filed as active. A selection follows.

SMILES | aSyn UTR act
Cc1nc2cc(NC(=O)N3c4ccccc4CC3C)ccc2o1 (stereo not drawn) | -103.5*
Cc1cc(-c2n[nH]c(=S)n2/N=C/C(Cl)=C/c2ccccc2)n[nH]1 | -164.3*
c1ccc(-c2cc3n(c2)CCc2ccccc2-3)cc1 | -135.2*
Fc1ccc2nc(Nc3nc4c(F)cc(F)cc4s3)sc2c1 | -211.4*
Cn1c(CN2CCCC2)nc2cc(NC(=O)c3cccs3)ccc21 | -76.4*
Cc1ccc(C)n1-c1ccc(C(=O)Nc2ccccc2)cc1 | -81.7*
CCOc1ccc(Nc2nc3cc(S(=O)(=O)N(CC)CC)ccc3o2)cc1 | 78.3
C/C(=C/c1oc2ccc(O)cc2c1[N+](=O)[O-])N(C)C | -95.6*
COc1ccc(-n2cc(-c3ccccc3)[nH]c2=S)cc1 | -90.9*
Cc1ccc(C)c(NC(=O)c2cc3ccccc3o2)c1 | -171.6*
Cc1cc2oc3ccc(NCCCn4ccnc4)cc3c(=O)c2cc1C | -85.9*
N#C/C(=N\Nc1ccc(Br)cc1)C(=N)N1CCOCC1 | -122.7*
CCOC(=O)c1ccc(NC(=O)c2cc3ccccc3o2)cc1 | -151.9*
CCCc1ccc2oc(C(=O)NCCc3cnn(C)c3)c(C)c2c1 | -181.9*
O/N=C\c1cnc(N2CCN(c3ccccc3)CC2)s1 | -74.8*
CCCNC(=O)COCc1cc(-c2ccc3c(c2)OCO3)on1 | -65.7*
CCCCCCCCCCOC(=O)Cn1c(COc2ccc(Cl)cc2)[n+](C)c2ccccc21 | 82.6
COc1ccc(C(=S)Nc2ccc(N(C)C)cc2)cc1 | -99.4*
COc1cc2c(cc1O)CC[C@@H]1[C@@H]2CC[C@]2(C)[C@@H](O)CC[C@@H]12 | 75.3
Cc1ccccc1Cn1nnc(-c2cccc(C(=O)O)c2)n1 | -78.5*
Nc1ccc(-c2nc3ccccc3s2)cn1 | -109.6*
C/C(=N\NC(=O)c1cc2ccccc2cc1O)c1ccccn1 | 87.9
COc1cc(/C=N/Nc2nc3ccccc3[nH]2)cc(OC)c1O | -100.3*
CCCc1cc(C(=O)Nc2nnc(C)s2)cs1 | -115.1*
CCc1cccc(NC(=O)c2ccc(Br)o2)c1 | -116.3*
SMILES | aSyn UTR act
COc1ccccc1NC(=O)c1ccc(-c2ccccc2F)o1 | -145.4*
O=C(Nc1cc([N+](=O)[O-])ccc1O)c1cccc([N+](=O)[O-])c1 | -96.0*
COc1ccccc1NC(=O)Nc1ccc(N2CCOCC2)cc1 | -134.2*
CCc1ccc(NC(=O)C(=O)NCC2CCCO2)cc1 (stereo not drawn) | -136.7*
CC(C)CCSc1nc(N2CCOCC2)c2c(c1C#N)CC(C)(C)OC2 | 57.9
CC1=NN(C(N)=S)C(=O)C1N=Nc1cccc(Cl)c1 (stereo not drawn) | -86.0*
CC(=O)c1cccc(NC(=O)c2cc(-c3ccc(C)cc3)on2)c1 | -137.1*
CN(C)CCCN(C(=O)c1ccc2c(c1)OCCO2)c1nc2cc3c(cc2s1)OCO3 | -91.6*
N/C(=N/OC(=O)c1ccc(Cl)cc1)c1ncc([N+](=O)[O-])s1 | -78.3*
CCN(CC)c1ccc(NC(=O)c2ccc3c(c2)OCO3)cc1 | -133.0*
CCCC1=[N+](CC(=O)c2ccccc2)CCn2cccc21 | -71.7*
NC(=Nc1ccc(Br)cc1)c1ccccc1 | -75.2*
Cn1/c(=N/NC(=O)c2ccccc2Br)sc2ccccc21 | -75.1*
CC1CCC(C(C)C)C(=O)/C1=C/c1ccc(N)cc1 (stereo not drawn) | -172.9*
Cc1ccc(-c2nnc(N(C)C(=O)c3ccncc3)s2)cn1 | -77.4*
C/C(=N\Nc1nc(-c2ccccc2O)nc2ccccc12)c1ccccc1 | -90.9*
Cc1csc(NC(=O)C2COc3ccccc3O2)n1 (stereo not drawn) | 62.3
O=c1c2c(nc3cc(-c4ccccc4)[nH]n13)CCS2 | -98.9*
O=C(NCCC1=CCCCC1)c1ccc(CN2CCOCC2)cc1 | -72.7*
CSc1ccc(CN(C)C(=O)c2cc3ccccc3o2)cc1 | -67.0*
CCOc1ccc(C(=O)COC(=O)c2c(-c3ccccc3)noc2C)cc1 | -62.7*
N#C/C(=C/c1ccc(N2CCCCC2)o1)C(=O)Nc1ccc2ccccc2c1 | -110.0*
c1c2c(cc3sc(N4CCOCC4)nc13)OCO2 | -64.4*
CC(C)n1cc(CN2CCCC(C(=O)Nc3cccc(-c4cc5ccccc5[nH]4)c3)C2)cn1 (stereo not drawn) | 58.2
COc1ccc(Nc2nnc(SCC3CCCO3)s2)cc1 (stereo not drawn) | -104.7*
SMILES | aSyn UTR act
COc1ccc(-c2cc(C(F)(F)F)nc(S(=O)(=O)CCC(=O)N3CCOCC3)n2)cc1 | -76.2*
Cc1cccn2c(=O)c3cc(C(=O)N4CCCCC4)sc3nc12 | -64.1*
CNc1c(N)c(=O)oc2ccccc12 | -74.2*
CCCNC(=O)c1ccc(-c2nc3ccccc3s2)s1 | 79.2
COc1ccc(Nc2nccc3c2ncn3C)cc1 | 21.3
COc1ccc2c(c1)CCc1c(C(=O)N3CCOCC3)noc1-2 | -161.8*
Cc1ccc2nc(-c3ccc(NC(=O)C(C)N4C(=O)c5ccccc5C4=O)cc3)sc2c1 (stereo not drawn) | -101.8*
CCCS(=O)(=O)N1CCCC(C(=O)Nc2ccc3c(c2)CCC3)C1 (stereo not drawn) | -70.8*
Cc1cccc(N(C(=O)c2nsc(Cl)c2Cl)C(C(=O)NC2CCCC2)c2ccc(O)cc2)c1 (stereo not drawn) | -82.1*
O=C(Nc1cc2c(cc1Cl)OCCO2)c1ccco1 | -162.7*
